ALDH1A1 block: qHTS Assay for Inhibitors of Aldehyde Dehydrogenase 1 (ALDH1A1); Aldehyde dehydrogenase 1A1 (Homo sapiens), P00352; Purified ALDH1A1, NADH fluorescence, propionaldehyde substrate; Potency, µM (highest dose often 75.3 µM), for inactives: at the highest dose activity, negative = inhibition, usual class: inhibitors; 7.3% of 220,000 active; AID 1030, 2008; active = well fitted inhibition curve with a large enough effect, not every such curve was filed as active; inconclusive = small, poorly fitted or top-dose-only effect, or another doubt; inactive = no such curve, though single readings can be large or run the other way;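 note: potency is the fitted concentration of half-maximal effect; plate controls were no enzyme wells and a reference inhibitor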
PNC inhibitor: High Content Assay for Compounds that inhibit the Assembly of the Perinucleolar Compartment. PC3M PTB-GFP, PNC prevalence imaging, 16 h; active compounds read low. activity change (PNC), negative = inhibition, % at 10 µM. 3.1% of 140,000 active. AID 2417, 2010;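 active = readout at or below -70, meaning at least 70% loss of cells showing the perinucleolar compartment, a nuclear body marking cancer cells; inconclusive = readout between -30 and a set limit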;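 note: plate controls were DMSO wells for no effect and camptothecin positive control wells for full effect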
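PC3M cells stably expressing PTB-GFP, 750–1000 cells/well, treated 16 h at 37 °C with compound (23 nl of library stock), in duplicate. After paraformaldehyde fixation and Hoechst stain, imaged at 20x; PNC prevalence scored by image analysis.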
HPGD inh: qHTS Assay for Inhibitors of HPGD (15-Hydroxyprostaglandin Dehydrogenase) | 15-hydroxyprostaglandin dehydrogenase [NAD(+)] (Homo sapiens), P15428 | 4.3% of 150,000 active | purified HPGD, NADH fluorescence kinetic, PGE2 substrate | AID 894, 2007 | Potency, µM, for the others: top-dose activity change, negative = inhibition, most hits filed as inhibitors; active = well fitted inhibition curve with a large enough effect, not every such curve was filed as active; inconclusive = small, poorly fitted or top-dose-only effect, or another doubt; inactive = no such curve, though single readings can be large or run the other way; note: potency is the fitted concentration of half-maximal effect
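20 nM HPGD preincubated 15 min at room temperature with compound in 50 mM Tris-HCl pH 8, 0.01% Tween 20. Started with 1 mM NAD+ and 30 uM prostaglandin E2; NADH fluorescence (360/450 nm) read 5 times over 30-s intervals, last minus first.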
IMPase inh: qHTS Assay for Identifying the Cell-Membrane Permeable IMPase Inhibitors; 120,000 tested, under 10 active; inhibition (IP1 accumulation), % at 46.1 µM; CHO-M1 cells, IP1 accumulation, HTRF TR-FRET ratio; AID 901, 2007; Inositol monophosphatase 1 (Rattus norvegicus), P97697; active = well fitted curve in the direction sought with a large enough effect in the signal ratio, not every such curve was filed as active; inconclusive = small, poorly fitted or top-dose-only effect, or a change in a side signal; inactive = no such curve, though single readings can be large or run the other way; the % refers to the signal ratio;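 note: cells stimulated with carbachol in lithium chloride buffer; plate controls were DMSO basal wells for no effect and reference inhibitor wells for full effect; higher means more IMPase inhibition seen as more IP1 and lower FRET ratio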
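The IP-One HTRF competitive assay in carbachol-stimulated CHO-M1 cells quantifies cellular IP1. Compounds spanned up to 46 uM final, and activity is expressed as AC50 from concentration-response fits of the ratio and donor data.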
NPSR antagonist: qHTS Assay for Antagonists of the Neuropeptide S Receptor: cAMP Signal Transduction; CHO-NPSR cells, cAMP TR-FRET, antagonist mode; Potency, µM (series often up to 38.3 µM), for the others: top-dose activity change, negative = inhibition, usual class: inhibitors; 1% of 220,000 active; AID 1461, 2008; note: potency is the fitted concentration of half-maximal effect; nearly all actives have a fitted effect of over 50% in size
Target sequence (Q6W5P4 whole entry, looked up): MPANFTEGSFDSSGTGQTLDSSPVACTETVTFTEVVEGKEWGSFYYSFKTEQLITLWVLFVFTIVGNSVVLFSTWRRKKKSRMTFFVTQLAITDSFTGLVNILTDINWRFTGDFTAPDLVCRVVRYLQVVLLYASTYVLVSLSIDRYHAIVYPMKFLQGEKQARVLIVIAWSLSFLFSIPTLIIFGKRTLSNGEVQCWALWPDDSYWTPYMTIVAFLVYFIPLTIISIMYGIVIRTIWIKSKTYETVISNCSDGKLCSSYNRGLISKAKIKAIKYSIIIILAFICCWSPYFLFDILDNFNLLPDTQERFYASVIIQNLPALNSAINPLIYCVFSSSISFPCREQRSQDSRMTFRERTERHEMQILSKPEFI
IMPase Li cell: qHTS Assay for Identifying the Cell-Membrane Permeable IMPase Inhibitors: Potentiation with Lithium. AID 1457, 2008. Potency, µM (titrated, usually from 59.4 µM), inactives show at the highest dose activity, negative = IMPase inhibition, hits mostly inhibitors. 0.35% of 210,000 active. CHO-M1 cells, IP1 TR-FRET (IP-One), carbachol + lithium;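 note: IP1 builds up when IMPase is blocked and the TR-FRET signal falls; potency is the fitted concentration of half-maximal effect; plate controls were basal vehicle for no effect and high inhibitor control for full effect; nearly all actives have a fitted effect of over 50% in size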
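IP1 accumulation measured by competitive TR-FRET in lysed CHO-M1 cells after 30 min compound exposure at 37C, with a small lithium addition to potentiate weak responses. Hill-equation AC50 from ratio and donor-channel data.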
Starred values were filed as active, the others as inactive; ? = inconclusive; . = not tested or not shown; [ ] = remark or other dose. Rows were chosen to be rich in hits. Some 11% of all compounds tested hit in one or more screens of this group. Unless noted, calls come from the whole dose curve; as a rule, active = well fitted curve in the direction sought with a large enough effect; inconclusive = small, poorly fitted or top-dose-only effect, or another doubt; inactive = no such curve, though single readings can be large; an effect the other way counts as inactive or inconclusive. Unless noted, % is set by controls: 0 for no effect and ±100 for the full control effect.

SMILES	ALDH1A1 block	PNC inhibitor	HPGD inh	IMPase inh	NPSR antagonist	IMPase Li cell
COc1cc(/C=C(\C#N)c2nc3ccccc3[nH]2)c([N+](=O)[O-])cc1OCc1ccccc1	0.56µM*	-8	?	5	-4%[46.1 µM]	6%[38.3 µM]
Cc1ccc(OCC(=O)NCC(=O)n2nc(C)cc2C)cc1	3%	-3	-2%	0	-11%[46.1 µM]	-4%[38.3 µM]
CCC1NC(=S)N(C2CCCCC2)C1=O (stereo not drawn)	?	1	-4%	-2	-5%[46.1 µM]	2%[38.3 µM]
CCC(=O)Nc1ccc(C(=O)CSc2nnc(-c3ccccc3F)n2CCc2ccccc2)cc1	22µM*	17	-6%	-6	-17%	13%
Cc1cc(NC(=O)CSc2nnc(C3COc4ccccc4O3)n2C)no1 (stereo not drawn)	-5%	.	.	.	0%	-5%
COc1ccc(NC(=O)COC(=O)c2c(-c3ccccc3)noc2C)cc1	?	-15	-6%	0	-9%[46.1 µM]	0%[38.3 µM]
Cc1cc(NC(=O)c2ccccc2)ncc1NC(=O)c1ccco1	11µM*	20	?	3	-25%[46.1 µM]	-2%
CCCNCC1COc2ccccc2O1 (stereo not drawn)	12%	11	-16%	7	-5%[46.1 µM]	-9%[38.3 µM]
CCCOc1ccc(N2C(=O)CC(N(O)c3ccccc3)C2=O)cc1 (stereo not drawn)	?	-89*	4%	6	-10%[46.1 µM]	-11%[38.3 µM]
Cc1cc(/C=N/NC(=O)c2cccs2)c(C)n1-c1cnccn1	0%	.	.	.	-4%	7%
Brc1ccc(-c2csc(N3CCc4ccccc4C3)n2)cc1	21%	21	-11%	-2	-11%[46.1 µM]	5%[38.3 µM]
COC(=O)CC1C(=O)NCCN1C(=O)CSc1nnc(Nc2ccc(C)cc2)s1 (stereo not drawn)	-4%	-28	-11%	-5	-4%[46.1 µM]	8%[38.3 µM]
COC(=O)C1CSc2[nH]c(=O)sc2C1c1ccc(O)c(OC)c1 (stereo not drawn)	2.5µM*	?	?	6	1%[46.1 µM]	52%[38.3 µM]
O=C(NC(=S)Nc1cccc(Cl)c1N1CCCC1)c1ccc(-c2cccc([N+](=O)[O-])c2)o1	28µM*	-3	-24%	-3	?	13%[38.3 µM]
CC/C(=N/Nc1cccc(C)c1)c1cnnc(SC)n1	9.5µM*	19	-6%	.	-49%	4%
Clc1ccc(-c2nnc(SCc3ccon3)o2)c(Cl)c1	0%	?	?	-5	-26%[46.1 µM]	8%[38.3 µM]
Cc1c(C(=O)NCCSCc2ccccc2)cccc1[N+](=O)[O-]	3.2µM*	.	.	.	7%	5%
O/N=C/c1ccc(OCc2ccccc2)c(Br)c1	6%	12	-22%	.	-4%	-1%
COc1ccccc1N1CCN(C(=O)CCn2c(=O)[nH]c3ccccc3c2=O)CC1	11%	-107*	-6%	-8	-8%[46.1 µM]	14%[38.3 µM]
Nc1c(C(=O)Nc2nc3ccccc3s2)sc2nc(-c3cccs3)ccc12	?	-28	-29%	?	10µM*	11µM*
N#CC1=C(N)SC(N)=C(C#N)C1Cc1ccccc1	8.9µM*	34	11µM*	-9	8%[46.1 µM]	-19%[38.3 µM]
CCn1c(SCC(=O)NC(=O)NCc2ccco2)nc2sc(C)c(C)c2c1=O	8.9µM*	23	?	1	-2%[46.1 µM]	8%[38.3 µM]
NC(=S)N/N=C/c1coc2ccc(Br)cc2c1=O	.	.	.	.	5%	.
O=C1CC(Sc2ncccn2)C(=O)N1c1ccccc1C(F)(F)F (stereo not drawn)	20µM*	26	-12%	-1	1%[46.1 µM]	-1%[38.3 µM]
Cc1cccnc1-n1c(CCN2C(=O)c3ccccc3C2=O)nc2ccccc2c1=O	18µM*	52	-15%	5	-3%[46.1 µM]	16%[38.3 µM]
S=c1nc[nH]c2c1sc1nc(-c3ccccc3)c3c(c12)CCCC3	2.5µM*	-21	-20%	2	-9%[46.1 µM]	?
CCC(=O)Nc1cccc(Br)c1	2%	-116*	-5%	1	7%[46.1 µM]	14%[38.3 µM]

Assay outcomes deposited in PubChem BioAssay by National Center for Advancing Translational Sciences (NCATS).
